Screening results: PubChem BioAssay, Broad Institute
Rows were chosen to be rich in hits. Some 1.3% of all compounds tested hit in one or more screens of this group.
ID4 binder – binds human ID4 protein on microarray; small molecule microarray, Flag-ID4 binding, fluorescence F/B; calls only; 1.2% of 31,000 active; P47928; AID 624137; call rule not given here;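 further: a binder raises fluorescence above local background on the spot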
STK33 inh – inhibitors of human STK33 kinase; ADP-Glo luminescence, MBP substrate; AID 2322; inhibition, % at 12.5 µM; 0.44% of 27,000 active; Q9BYT3; in the data active means inhibition above about 20%
Target sequence (Q9BYT3 whole entry, looked up): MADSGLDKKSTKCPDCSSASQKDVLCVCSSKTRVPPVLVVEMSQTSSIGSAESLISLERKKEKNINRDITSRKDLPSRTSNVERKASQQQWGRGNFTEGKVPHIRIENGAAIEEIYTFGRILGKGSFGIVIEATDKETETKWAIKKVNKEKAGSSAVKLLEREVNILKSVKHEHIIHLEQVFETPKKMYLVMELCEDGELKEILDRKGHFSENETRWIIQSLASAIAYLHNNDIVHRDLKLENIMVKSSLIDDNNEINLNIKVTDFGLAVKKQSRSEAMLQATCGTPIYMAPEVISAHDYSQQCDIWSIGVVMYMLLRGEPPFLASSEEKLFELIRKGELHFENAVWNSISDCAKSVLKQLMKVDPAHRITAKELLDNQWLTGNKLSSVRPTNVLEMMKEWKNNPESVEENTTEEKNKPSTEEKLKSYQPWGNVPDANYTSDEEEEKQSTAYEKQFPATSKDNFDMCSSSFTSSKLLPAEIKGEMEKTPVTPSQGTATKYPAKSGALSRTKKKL
* hit, by the source's call; i = inactive; . = no result given; + = active, no number.

SMILES | ID4 binder | STK33 inh
O=C(COc1ccc(I)cc1)Nc1cc(C(=O)O)cc(C(=O)O)c1 | + | -10
COc1ccc(OC)c(NC(=O)c2ccc(C)c(S(=O)(=O)Nc3ccc(C)cc3)c2)c1 | + | -2
C[C@@H]1CN([C@H](C)CO)C(=O)Cc2cc(NS(=O)(=O)c3ccccc3)ccc2O[C@H]1CN(C)C(=O)Nc1ccccc1 | i | -1
CCN(CC(=O)Nc1ccccc1C(F)(F)F)S(=O)(=O)c1ccc(Cl)cc1 | i | -1
O=C(/C=C/c1ccc(O)cc1)c1ccc(O)cc1O | . | 50*
CCn1c(SCC(=O)Nc2cc(C)c(Cl)cc2OC)nnc1-c1cnccn1 | i | 0
Cc1cc(O)c(C)c2c1Oc1c(C)c(O)cc(C)c1C(=O)O2 | i | 23*
C[C@@H]1CN([C@H](C)CO)C(=O)CCCn2cc(nn2)CO[C@H]1CN(C)C(=O)c1ccc(N2CCN(C)CC2)cc1 | i | 0
Cc1ccc(NS(=O)(=O)c2cc(C(=O)Nc3ccccc3C(=O)N3CCCC3)ccc2C)c(C)c1 | i | 9
Cc1cc(C)nc(SCc2csc(N)n2)n1 | + | -2
O=C(/C=C/c1ccccc1)CC(O)CCc1ccccc1 (stereo not drawn) | i | -5
COc1ccc(Cl)cc1NC(=O)C(C)NS(=O)(=O)c1ccc(Br)cc1 (stereo not drawn) | i | -2
N#C/C(=C/c1ccc(O)c(O)c1)C(=O)Nc1ccccc1 | i | .
COc1c(C=O)c(O)cc2c1C(=O)c1ccccc1C2=O | i | 85*
O=C(CSc1nnc(-c2ccncc2)n1-c1ccc(F)cc1)c1ccc(Cl)cc1 | i | -5
CN(CC(=O)Nc1ccc(Cl)c(Cl)c1)S(=O)(=O)c1ccc(F)cc1 | i | -3
C[C@H](CO)N1C[C@H](C)[C@@H](CN(C)C(=O)Nc2ccccc2F)Oc2cc(-c3ccc(C(=O)N(C)C)cc3)ccc2S1(=O)=O | + | .
O=C1O[C@H](c2ccccc2)[C@H](c2ccccc2)N2[C@H]1[C@@H](C(=O)NC[C@H](O)c1ccccc1)[C@]1(C(=O)Nc3ccc(C#CC4=CCCCC4)cc31)[C@H]2c1ccccc1OCCO | . | 5
CC(=O)Nc1ccc(OCC(O)CNC2CCCC2)cc1 (stereo not drawn) | i | -11
CNC[C@H]1Oc2ccc(NC(=O)Cc3cn(C)c4ccccc34)cc2CC(=O)N([C@@H](C)CO)C[C@H]1C | + | .
O=C(CSc1nnnn1-c1ccccc1)Nc1cc(Cl)ccc1C(=O)O | i | 4
Cc1ccc(S(=O)(=O)Nc2cc(S(=O)(=O)c3ccc(C)cc3)c(O)c3ccccc23)cc1 | i | -15
O=S(=O)(N[C@@H]1CCCN(Cc2cccc(OCCO)c2)C1)c1cc(Cl)ccc1Cl | + | 1
NCCOc1ccc(Cl)cc1 | . | -2
CC(C)(C)CC(=O)NCc1ccc(S(N)(=O)=O)cc1 | i | .
SMILES | ID4 binder | STK33 inh
CCn1c(SCc2nc3ccccc3[nH]2)nc2sc(C)c(C)c2c1=O | i | 1
O=C(CSc1nc2ccccc2c(=O)[nH]1)Nc1ccc(Br)c(Cl)c1 | i | 3
NC(=O)c1c(NC(=O)C(Cc2ccccc2)N2C(=O)c3ccccc3C2=O)sc2c1CCCC2 (stereo not drawn) | + | 0
Cc1ccccc1-c1ccc2c(c1)O[C@H](CN(C)C)[C@H](C)CN([C@H](C)CO)S2(=O)=O | i | .
COc1ccc([Si](C)(C)[C@@H]2[C@@H](CCO)O[C@]3(C(=O)N(Cc4ccc(NC(C)=O)cc4)c4ccccc43)[C@H]2C)cc1 | i | 15
O=C(CCN1C(=O)c2ccccc2S1(=O)=O)NCc1ccco1 | + | -2
CC1=NN(c2ccccc2)C(=O)C1C (stereo not drawn) | . | 0
COCCCN1C(=O)[C@@]2(Cc3ccccc31)c1ccccc1C(=O)N(Cc1ccccc1C(F)(F)F)[C@H]2c1ccc(CO)cc1 | . | 3
CC(C)NC(=O)N(C)C[C@@H]1Oc2cc(-c3ccccc3)ccc2S(=O)(=O)N([C@@H](C)CO)C[C@@H]1C | i | .
O=C(CSc1nnnn1-c1ccccc1)Nc1ccc(Cl)c(C(=O)O)c1 | + | 3
CC(C)OC(=O)c1cn(Cc2c(F)cccc2F)c2sc(-c3ccc(NC(=O)C(C)C)cc3)c(CN(C)Cc3ccccc3)c2c1=O | + | .
O=C(O)/C=C\C(=O)Nc1ccccc1SCC(O)Cn1ccc(C(F)(F)F)n1 (stereo not drawn) | i | .
CCc1ccccc1OCC(=O)Nc1sc2c(c1C(N)=O)CCCC2 | i | -5
C[C@@H]1CN([C@@H](C)CO)C(=O)CCCn2nncc2CO[C@H]1CN(C)CC1CCCCC1 | + | 2
COc1ccc(NC(=O)COc2ccccc2Cl)c([N+](=O)[O-])c1 | i | 2
CC(NC(=O)c1ccccc1NC(=O)C1COc2ccccc2O1)c1ccccc1 (stereo not drawn) | i | -5
CC(=O)c1ccc(NC(=O)CSc2nc(O)c(-c3ccccc3)c(=O)[nH]2)cc1 | i | -3
CNC[C@@H]1Oc2ccc(NC(=O)Cc3ccccc3)cc2CC(=O)N([C@H](C)CO)C[C@@H]1C | i | 2
COc1cc(/C=C/C(=O)NCC(O)c2ccc(O)cc2)ccc1O (stereo not drawn) | . | -3
CN1C(=O)[C@@]2(Cc3ccccc3)SSS[C@]1(CO)C(=O)N2C | . | -10
CCOC(=O)c1c(NC(=S)Nc2cc(OC)c(Cl)cc2OC)sc(C)c1-c1ccccc1 | i | -3
OCCCNc1ncnc2scc(-c3ccccc3)c12 | i | 2
COc1ccc(-c2cc(=O)c3c(OC)cc(OC)cc3o2)cc1 | . | 1
